# From PubChem
# IMPase inh – qHTS Assay for Identifying the Cell-Membrane Permeable IMPase Inhibitors; Inositol monophosphatase 1 (Rattus norvegicus), P97697; CHO-M1 cells, IP1 accumulation, HTRF TR-FRET ratio; inhibition (IP1 accumulation), % at 46.1 µM; 120,000 tested, under 10 active; AID 901, 2007; active means well fitted curve in the direction sought with a large enough effect in the signal ratio, not every such curve was filed as active; inconclusive means small, poorly fitted or top-dose-only effect, or a change in a side signal; inactive means no such curve, though single readings can be large or run the other way; the % refers to the signal ratio;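 further: cells stimulated with carbachol in lithium chloride buffer; plate controls were DMSO basal wells for no effect and reference inhibitor wells for full effect; higher means more IMPase inhibition seen as more IP1 and lower FRET ratio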
# Target sequence (P97697 whole entry, looked up): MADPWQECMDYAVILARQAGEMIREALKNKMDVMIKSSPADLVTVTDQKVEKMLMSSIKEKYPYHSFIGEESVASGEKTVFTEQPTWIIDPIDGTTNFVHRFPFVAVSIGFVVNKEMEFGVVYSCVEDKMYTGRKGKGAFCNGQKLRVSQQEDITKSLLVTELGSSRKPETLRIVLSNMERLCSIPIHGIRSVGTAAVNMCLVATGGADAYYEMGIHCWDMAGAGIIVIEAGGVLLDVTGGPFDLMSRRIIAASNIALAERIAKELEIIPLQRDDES
#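 Measured: the HTRF emission ratio (665/620 nm) plus the 620 nm donor channel, each fitted to the Hill equation to give AC50. Cells were CHO-M1 given compounds up to 46 uM and a 30 min carbachol stimulation at 37C.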
# PNC inhibitor – High Content Assay for Compounds that inhibit the Assembly of the Perinucleolar Compartment; PC3M PTB-GFP, PNC prevalence imaging, 16 h; hits give low values; 140,000 tested, 3.1% active; activity change (PNC), negative = inhibition, % at 10 µM;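 active means readout at or below -70, meaning at least 70% loss of cells showing the perinucleolar compartment, a nuclear body marking cancer cells; inconclusive means readout between -30 and a set limit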;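 further: plate controls were DMSO wells for no effect and camptothecin positive control wells for full effect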
#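 Read-out is percentage of cells bearing a perinucleolar compartment, from automated 20x imaging of fixed, Hoechst-stained PC3M PTB-GFP cells. Cells were seeded 4 h, then exposed 16 h to compound (23 nl of library stock) in duplicate plates.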
# HttQ103 aggreg – qHTS Multiplex Assay to Identify Dual Action Probes in a Cell Model of Huntington: Aggregate Formation (GFP). PC12 HttQ103-GFP aggregates, Acumen cytometry, 40 h. Potency, µM (top dose mostly 46.1 µM), for inactives: top-dose activity change, negative = inhibition, actives largely listed as inhibitors. 220,000 tested, 1.1% active. AID 1688, 2009; further: potency means the concentration at half of the fitted maximal effect; on the % scale 0 is the no-effect control and ±100 the full control effect; nearly all actives have a fitted effect of over 60% in size
#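 Read-out: GFP aggregate count by laser scanning cytometer (488 nm excitation, 500-530 nm emission, 1–25 µm objects >6 SD above background). Cells: PC12, inducible HTTex1-Q103-GFP, 100 nM tebufenozide; compounds titrated.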
# HTT ATP protect – qHTS Multiplex Assay to Identify Dual Action Probes in a Cell Model of Huntington: Cytoprotection (ATP) | PC12 HTT-Q103 induced, cytoprotection, ATP luminescence, 40 h | Potency, µM (titrated, usually from 56.4 µM), for inactives: cytoprotection (ATP increase), most hits filed as activators | 230,000 tested, 0.14% active; further: potency means the concentration at half of the fitted maximal effect; % of control where 0% means no effect; nearly all actives have a fitted effect of over 45% in size
#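 Stable PC12 Q103-GFP cells in serum-supplemented, phenol red-free DMEM; induction by tebufenozide at 100 nM final; compound dose series; cell viability quantified luminescently from ATP.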
# NPSR antagonist – qHTS Assay for Antagonists of the Neuropeptide S Receptor: cAMP Signal Transduction; CHO-NPSR cells, cAMP TR-FRET, antagonist mode; Potency, µM (doses to about 38.3 µM), for inactives: at the highest dose activity change, negative = inhibition, usual class: inhibitors; 220,000 tested, 1% active; AID 1461, 2008; further: potency means the concentration at half of the fitted maximal effect; on the % scale 0 is the no-effect control and ±100 the full control effect; nearly all actives have a fitted effect of over 50% in size
# ALOX12 inhib – qHTS Assay for Inhibitors of 12-hLO (12-human lipoxygenase). 150,000 tested, 0.12% active. Potency, µM (top dose mostly 57.1 µM), for the others: top-dose activity change, negative = inhibition, hits mostly inhibitors. Polyunsaturated fatty acid lipoxygenase ALOX12 (Homo sapiens), P18054. purified 12-hLO, xylenol orange hydroperoxide absorbance; further: potency means the concentration at half of the fitted maximal effect; on the % scale 0 is the no-effect control and ±100 the full control effect; nearly all actives have a fitted effect of over 55% in size
#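 Lipoxygenase turnover measured by absorbance at 573 and 405 nm after Fe-XO development. Human 12hLO 150 nM, arachidonate 40 uM, pH 7.0 Hepes buffer with detergent; 15 min compound preincubation, 30 min reaction.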
# * = called active by the depositor; ? = inconclusive; / = no result shown; [ ] = dose if it differs, or a comment. An excerpt weighted towards active compounds, which were near 3.3% of everything screened. Unless noted, the call rests on the fitted dose curve; in most records, active means well fitted curve in the direction sought with a large enough effect; inconclusive means small, poorly fitted or top-dose-only effect, or another doubt; inactive means no such curve, though single readings can be large; an effect the other way counts as inactive or inconclusive.
SMILES,IMPase inh,PNC inhibitor,HttQ103 aggreg,HTT ATP protect,NPSR antagonist,ALOX12 inhib
O=S(=O)(Cc1ccccc1)c1nnnn1C1CCCCC1,/,/,/,-3.9%,/,/
CC(C)CO/N=C1/C[C@@H](O)[C@@H](O)[C@@H]2[C@H]3C(=O)N(c4ccc(F)cc4F)C(=O)[C@@H]3CC[C@@H]12,/,/,/,2.5%[10 µM],/,/
N#CC1=C(N)NC(SCC(=O)O)=C(C#N)C12CCCC2,-8.2,39.6,-7.0%,-4.4%,-14.6%[7.67 µM],-8.7%
O=C(/C=C/c1ccco1)NC(=S)Nc1ccccc1N1CCOCC1,4.3,-109.4*,-6.9%,-27.1%,-26.6%[46.1 µM],?
O=C(CCNc1ccc(Br)cc1)c1cccc([N+](=O)[O-])c1,/,/,-3.4%,3.9%,-16.2%,/
CCOC(=O)c1cc(-c2ccc(OC)cc2)n(CCC(=O)NC2CCN(Cc3ccccc3)CC2)c1C,/,/,-30.5%,-37.9%,?,/
O=C(ONC1=NCCCCC1)c1c(F)cccc1F,-0.5,-27.8,-6.0%,0.794µM*,0.3%[46.1 µM],5.8%
O=C(CNC(=O)c1ccccc1F)N/N=C/c1cn[nH]c1-c1ccccc1,?,-1.9,4.9%,-22.9%[1.9 µM],6.5%,0.0%
Cn1nc(CC(=O)Nc2ccc3c(c2)OCCO3)c2ccccc2c1=O,5.2,7.7,?,0.2%[10 µM],-1.7%[46.1 µM],-0.4%
CCCCCc1c(C)nc(NCc2ccccc2)[nH]c1=O,-0.3,-8.6,31.6µM*,-13.4%[0.074 µM],-19.7%[46.1 µM],1.4%
CC(C)(C)NC(=O)C(c1ccsc1)N(CCc1ccccc1)C(=O)Cn1nnc2ccccc21 (stereo not drawn),-0.8,-88.6*,7.8%,-4.3%,-4.4%[46.1 µM],-3.1%
O=S(=O)(c1ccc2nc(-c3ccccc3)[nH]c2c1)N1CCN(c2cccc(Cl)c2)CC1,/,1.7,14.3%,/,-28.8%,-0.1%
CN(Cc1ccccc1)C(=O)[C@H](Cc1ccc2ccccc2c1)NC(=O)[C@@H]1CCCN1C(=O)Nc1ccccc1[N+](=O)[O-],/,/,/,/,/,-8.3%[0.00818 µM]
CCOc1ccccc1NC(=O)c1c(NC(=O)c2ccccc2C)sc2c1CCC(C)C2 (stereo not drawn),-6.5,/,/,/,/,/
COC(=O)c1ccc(C(NC(=O)OCc2ccccc2)/C(I)=C/[C@@H](C)C(=O)Nc2ccccc2)cc1 (stereo partly drawn),/,/,/,-3.1%,/,-5.1%
Cn1nc(CC(=O)Nc2ccc(N3CCN(C(=O)OC(C)(C)C)CC3)cc2)c2ccccc2c1=O,1.7,?,3.98µM*,32.1%[10 µM],-19.0%[46.1 µM],2.7%
CCOC(=O)C1CCN(CC(O)COc2ccc(C(C)(C)C)cc2)CC1 (stereo not drawn),-5.7,0.9,13.6%,-21.1%[10 µM],9.7%[46.1 µM],1.0%
Cc1cccc(OCCCCCn2ccnc2)c1,-6.1,?,-5.2%,4.6%,-2.2%[46.1 µM],-1.7%
C#CCCOC(=O)N1C2=NC(C(=O)OC)=C(C(=O)OC)[C@@H]3N(CC#CC)c4ccccc4[C@]23C[C@H]1C(=O)OC,/,/,/,-7.3%[10 µM],/,-0.1%[11.4 µM]
Cc1cc2nnn(-c3nnc(-c4ccccc4)c4ccccc34)c2cc1C,-3.1,-109.4*,-1.7%,-13.9%,?,4.0%
COc1cc(/C=C(\NC(=O)c2ccccc2)C(=O)NCCO)c([N+](=O)[O-])cc1OC,/,-93.1*,3.5%,/,10.3%,-7.5%
Cc1cc(SCC(=O)Nc2c(C)n(C)n(-c3ccccc3)c2=O)n2c(nc3ccccc32)c1C#N,/,/,/,-7.0%,/,/
CCc1ccc(Oc2c(C(F)(F)F)oc3c(CN4CCN(C)CC4)c(O)ccc3c2=O)cc1,-4.6,/,/,/,/,/
O=S(=O)(c1cccc2c(S(=O)(=O)N3CCCC3)cccc12)N1CCCC1,4.8,-129.2*,-2.1%,3.7%,-20.6%[46.1 µM],4.6%
CCN1C(=O)[C@H]2[C@H]3[C@H](O)[C@H](O)C/C(=N/OC[C@@H]4O[C@H](c5ccccc5)C=C[C@@H]4Oc4ccc(OC)cc4)[C@@H]3CC[C@@H]2C1=O,/,/,/,-43.3%[10 µM],/,/
CCn1cc(C(=O)N2CCN(c3ccccn3)CC2)c(=O)c2cc(S(=O)(=O)N(C)C3CCCCC3)ccc21,/,/,-15.8%,/,-42.0%,/
COc1ccc(C(CC(=O)O)NC(=O)c2cccs2)cc1 (stereo not drawn),-6.6,-84.6*,-0.2%,5.9%[1.9 µM],-7.1%[46.1 µM],-3.0%
CCOC(=O)N1CCC(N2CC34C=CC(O3)C(C(=O)O)C4C2=O)CC1 (stereo not drawn),9.4,-108.4*,-12.0%,4.7%,-10.4%[46.1 µM],-4.1%
